USP30 inh = blocks human USP30 ubiquitin-rhodamine cleavage; Q70CQ3; purified USP30, Ub-rhodamine cleavage fluorescence; inhibition, % at 25 µM; 47,000 tested, 5.3% active
USP17 inh = blocks human USP17 ubiquitin-rhodamine cleavage. 47,000 tested, 6.5% active. A8MUK1. inhibition, % at 50 µM. AID 1645855. purified USP17, Ub-rhodamine cleavage fluorescence, 3 h
USP28 inh = human USP28 deubiquitinase inhibition | Q96RU2 | purified USP28, Ub-rhodamine cleavage fluorescence, 30 min | inhibition, % at 25 µM | 47,000 tested, 3% active | AID 1645857
Target sequence (Q96RU2 whole entry, looked up): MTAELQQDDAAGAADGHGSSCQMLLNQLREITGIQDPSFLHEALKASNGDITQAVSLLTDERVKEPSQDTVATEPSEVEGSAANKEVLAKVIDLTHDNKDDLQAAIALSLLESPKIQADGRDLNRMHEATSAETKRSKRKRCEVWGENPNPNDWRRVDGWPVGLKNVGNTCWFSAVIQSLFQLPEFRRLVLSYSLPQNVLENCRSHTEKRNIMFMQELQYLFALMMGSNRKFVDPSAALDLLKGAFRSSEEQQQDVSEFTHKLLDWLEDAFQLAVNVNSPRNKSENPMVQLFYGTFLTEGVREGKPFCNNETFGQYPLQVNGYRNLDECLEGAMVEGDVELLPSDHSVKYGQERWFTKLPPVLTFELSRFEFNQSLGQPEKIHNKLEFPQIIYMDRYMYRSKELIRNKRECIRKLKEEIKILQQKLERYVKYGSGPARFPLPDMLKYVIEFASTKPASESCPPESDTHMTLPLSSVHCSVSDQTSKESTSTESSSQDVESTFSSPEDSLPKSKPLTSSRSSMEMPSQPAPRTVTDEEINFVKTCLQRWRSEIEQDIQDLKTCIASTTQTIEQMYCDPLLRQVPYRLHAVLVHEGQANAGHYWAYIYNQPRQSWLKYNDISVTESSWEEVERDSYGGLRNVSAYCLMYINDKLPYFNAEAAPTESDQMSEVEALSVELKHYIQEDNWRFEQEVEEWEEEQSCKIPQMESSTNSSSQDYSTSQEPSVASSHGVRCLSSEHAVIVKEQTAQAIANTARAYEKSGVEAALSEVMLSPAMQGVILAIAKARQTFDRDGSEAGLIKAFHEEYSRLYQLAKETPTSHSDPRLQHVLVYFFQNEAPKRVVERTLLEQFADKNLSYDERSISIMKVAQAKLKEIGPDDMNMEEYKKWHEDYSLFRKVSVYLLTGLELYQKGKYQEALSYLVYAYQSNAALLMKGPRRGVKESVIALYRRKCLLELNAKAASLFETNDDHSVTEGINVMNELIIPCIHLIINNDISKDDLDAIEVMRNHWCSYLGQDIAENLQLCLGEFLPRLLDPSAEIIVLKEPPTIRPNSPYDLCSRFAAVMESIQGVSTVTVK
Hits are given with their value. This is a sample that favours compounds with a hit; in the whole collection about 11% have one here. Rule as the data show it: active = inhibition above about 30%; inactive = the rest.

COc1cccc(CN2CCC(c3[nH]nc4nccnc34)CC2)c1 was read as USP30 inh inactive, USP17 inh inactive and USP28 inh inactive.
`COc1ccc(Cl)cc1-n1nnc(C(=O)Nc2ccc(C)cc2C)c1C` gave USP30 inh inactive, USP17 inh 31 and USP28 inh inactive.
For CC(C)c1ccc(NC(=O)Cn2c(=O)n(Cc3ccncc3)c(=O)c3ncccc32)cc1 the results were USP30 inh inactive, USP17 inh inactive and USP28 inh inactive.
`COC1=C(OC)C(=O)C(C/C=C(/C)CC/C=C(\C)CC/C=C(\C)CC/C=C(\C)CC/C=C(\C)CC/C=C(\C)CCC=C(C)C)=C(C)C1=O` gave USP30 inh inactive, USP17 inh inactive and USP28 inh inactive.
O=C(NCCc1ccncc1)C1CN(C(=O)c2ccccc2F)CC12CCOCC2 (configuration not stated) was read as USP30 inh inactive, USP17 inh inactive and USP28 inh inactive.
`COc1ccccc1-c1noc(-c2nn(-c3ccc(C)c(C)c3)ccc2=O)n1` gave USP30 inh inactive, USP17 inh inactive and USP28 inh inactive.
For CC(C)CS(=O)(=O)N1C[C@H]2C[C@H](C(=O)NCc3cccnc3)[C@@H](C1)O2 the results were USP30 inh inactive, USP17 inh inactive and USP28 inh inactive.
Cc1nsc(NC(=O)c2oc3ccc(F)cc3c2C)n1 was read as USP30 inh inactive, USP17 inh inactive and USP28 inh inactive.
For CN(C)c1ccc(/C=N/NC(=O)c2ccc(Cl)cc2)cc1 the results were USP30 inh inactive, USP17 inh 88.2 and USP28 inh inactive.
Screening O=C(c1ccccn1)N1CCC2(CC1)CC1(CO2)Nc2ccccc2-n2cccc21 (configuration not stated) returned USP30 inh inactive, USP17 inh 46 and USP28 inh inactive.
`O=C(c1cn(-c2cccc(F)c2)nn1)N1CCN(c2ccccc2)CC1` gave USP30 inh inactive, USP17 inh inactive and USP28 inh inactive.
CCc1cccc(N2C(=O)Nc3ccccc3S2(=O)=O)c1 was read as USP30 inh inactive, USP17 inh inactive and USP28 inh inactive.
Screening COc1cccc(Nc2nc(NCCN3CCOCC3)nc3c2cnn3C)c1 returned USP30 inh inactive, USP17 inh inactive and USP28 inh inactive.
For CN(C)C(=O)c1ccc2c(c1)nc(CN(C)C(=O)Nc1ccc(F)cc1)n2C the results were USP30 inh inactive, USP17 inh inactive and USP28 inh inactive.
Screening CCc1nc2cccnc2n1C1CCN(C(=O)Nc2ccccc2)C1 (configuration not stated) returned USP30 inh inactive, USP17 inh inactive and USP28 inh inactive.
Screening O=C1CC(c2noc(CCc3ccccc3)n2)CN1Cc1ccccc1 (configuration not stated) returned USP30 inh inactive, USP17 inh inactive and USP28 inh inactive.
`Cc1cccc(NC(=O)Cc2nnc(-c3ccc4ncccc4c3)o2)c1` gave USP30 inh inactive, USP17 inh inactive and USP28 inh inactive.
For CCc1ccccc1NC(=O)CSc1nnc(-c2ccccn2)n1-c1ccc(C)cc1 the results were USP30 inh 35, USP17 inh inactive and USP28 inh inactive.
CCn1ncc(CN(C)C(=O)Nc2ccc(Cl)cc2)c1C was read as USP30 inh 31.7, USP17 inh inactive and USP28 inh inactive.
O=C(Cn1ccnc1)NC1(c2ccc(F)cc2)CCCC1 was read as USP30 inh inactive, USP17 inh inactive and USP28 inh inactive.
COCCCn1c(C(=O)NCCC(C)C)cc2c(=O)n3ccccc3nc21 was read as USP30 inh 34, USP17 inh 32 and USP28 inh inactive.
`COc1ccc(C2C3=C(CC(c4ccco4)CC3=O)Nc3ccccc3N2C(=O)C(F)(F)F)cc1` (configuration not stated) gave USP30 inh inactive, USP17 inh inactive and USP28 inh inactive.
CCN1CCC2(CN(C(=O)N(C)C)CC23CCN(C(=O)NCc2ccccc2)CC3)C1=O (configuration not stated) was read as USP30 inh inactive, USP17 inh inactive and USP28 inh inactive.
Screening COc1ccc2[nH]c(C(=O)N(Cc3ccccn3)Cc3ccccn3)cc2c1 returned USP30 inh inactive, USP17 inh 44 and USP28 inh inactive.
For Cc1cnc(C2CCN(C(=O)c3noc4c3CCCC4)C2)[nH]1 (configuration not stated) the results were USP30 inh inactive, USP17 inh inactive and USP28 inh inactive.
N#Cc1ccc(COc2ncnc3scc(-c4ccccc4)c23)cc1 was read as USP30 inh inactive, USP17 inh inactive and USP28 inh 35.0.
COc1ccc(NC(=O)c2nnn(-c3ccccc3)c2C)cc1OC was read as USP30 inh inactive, USP17 inh inactive and USP28 inh 56.
For Cc1ccc(NC(=O)c2cccc(-c3nc(-c4ccccc4)no3)c2)nc1 the results were USP30 inh inactive, USP17 inh 35.3 and USP28 inh inactive.
Screening CCOc1ccc2nc(C(=O)NCc3ccc4c(c3)OCO4)cn2n1 returned USP30 inh 41, USP17 inh 32 and USP28 inh inactive.
`Cc1ccc(-n2c(=O)[nH]c3c(c2=O)C(C)(C)Cc2ccccc2-3)cc1` gave USP30 inh inactive, USP17 inh inactive and USP28 inh inactive.
Screening Cc1c(-c2noc(-c3cccnc3)n2)nnn1-c1ccccc1 returned USP30 inh inactive, USP17 inh inactive and USP28 inh inactive.
Screening COc1ccccc1CCC(=O)Nc1ccc2c(c1)Sc1ncccc1C(=O)N2C returned USP30 inh inactive, USP17 inh inactive and USP28 inh inactive.
Screening O=C(O)c1cccc(Nc2nc(-c3cccnc3)nc3ccccc23)c1 returned USP30 inh inactive, USP17 inh inactive and USP28 inh inactive.
`Cc1nc(-c2ccccc2Cl)sc1C(=O)NCc1ccncc1` gave USP30 inh inactive, USP17 inh inactive and USP28 inh inactive.
CCCCCCCC1OC(=O)Cc2cc(O)c(O)c(O)c21 (configuration not stated) was read as USP30 inh 63, USP17 inh 96 and USP28 inh 94.
Screening CN1CCN(c2ccc3nnc(CCC(=O)N4CCCCC4)n3n2)CC1 returned USP30 inh inactive, USP17 inh inactive and USP28 inh inactive.
Screening COc1ccc(-c2noc(-c3ccc(OCC(=O)NCc4ccccc4OC)cc3)n2)cc1 returned USP30 inh inactive, USP17 inh inactive and USP28 inh inactive.
Screening CCOc1ccccc1NC(=O)c1cc(-c2ccncc2)n[nH]1 returned USP17 inh inactive.
Nc1ccccc1SC(CC(=O)c1ccc(Cl)cc1)c1ccsc1 (configuration not stated) was read as USP30 inh inactive, USP17 inh 53.3 and USP28 inh inactive.
Screening Cc1ccccc1C(=O)Nc1ccc2c(c1)C(=O)N(C)c1ccccc1O2 returned USP30 inh inactive, USP17 inh inactive and USP28 inh 40.
For Cc1cc(C(=O)N2CC[C@H]3[C@H]2CCN3c2ncccn2)c(C)o1 the results were USP30 inh inactive, USP17 inh inactive and USP28 inh inactive.
`COc1cccc(-c2cc(C(=O)Nc3cccc(C)c3)[nH]n2)c1` gave USP30 inh inactive, USP17 inh inactive and USP28 inh inactive.
For O=C(N1CCC2(CC1)CC2)C1(c2cccc(C(F)(F)F)c2)CCOCC1 the results were USP30 inh inactive, USP17 inh inactive and USP28 inh inactive.
